# Data: paper PMC7862700, “An all-to-all approach to the identification of sequence-specific readers for epigenetic DNA modifications on cytosine”
# Key:
# Assay in all cases: DAPPL (digital affinity profiling via proximity ligation, sequencing); 10 mM Tris-HCl pH 7.5, 50 mM NaCl, 1 mM DTT, 4% glycerol, room temperature, 30 min; GST-TFs on glutathione beads, 16-mer random dsDNA library, 0.1% formaldehyde crosslink after washing; high values mean tight binding
# [1] = target: T1, FLI1 (Homo sapiens, UniProt Q01543 1-452); conditions: protein: recombinant; tags: N-terminal GST; dsDNA, one strand shown
# T1 sequence: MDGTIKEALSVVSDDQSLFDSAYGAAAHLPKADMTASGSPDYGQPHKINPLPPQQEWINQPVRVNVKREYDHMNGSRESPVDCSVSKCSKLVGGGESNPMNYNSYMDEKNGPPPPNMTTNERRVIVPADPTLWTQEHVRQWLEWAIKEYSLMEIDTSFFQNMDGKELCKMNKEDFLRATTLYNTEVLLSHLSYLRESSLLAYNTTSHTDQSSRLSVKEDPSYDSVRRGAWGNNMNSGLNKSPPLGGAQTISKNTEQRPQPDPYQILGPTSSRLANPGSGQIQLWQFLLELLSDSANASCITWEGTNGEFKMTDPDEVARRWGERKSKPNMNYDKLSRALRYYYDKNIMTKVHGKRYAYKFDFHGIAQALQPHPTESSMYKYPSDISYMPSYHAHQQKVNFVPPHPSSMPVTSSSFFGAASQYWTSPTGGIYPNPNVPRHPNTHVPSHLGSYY
# Method in brief: (§1)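 Human transcription factors fused to GST were expressed in yeast, captured on glutathione beads, given DNA barcodes and pooled with a GST-only negative control. Pools were incubated with 200 nmole of a 16-mer random double-stranded DNA library in Tris/NaCl/DTT/glycerol buffer at room temperature for 30 min. They were then washed, crosslinked with 0.1% formaldehyde, proximity-ligated (BsaI/T4 ligase, 1 h, 37 °C), PCR-amplified and sequenced on an Illumina NextSeq500. Binding signal is each 6-mer's read frequency for a factor divided by its frequency for the GST control.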
# [2] = target: T2, ELK1 (Homo sapiens, UniProt P19419 1-428); conditions: protein: recombinant; tags: N-terminal GST; dsDNA, one strand shown
# T2 sequence: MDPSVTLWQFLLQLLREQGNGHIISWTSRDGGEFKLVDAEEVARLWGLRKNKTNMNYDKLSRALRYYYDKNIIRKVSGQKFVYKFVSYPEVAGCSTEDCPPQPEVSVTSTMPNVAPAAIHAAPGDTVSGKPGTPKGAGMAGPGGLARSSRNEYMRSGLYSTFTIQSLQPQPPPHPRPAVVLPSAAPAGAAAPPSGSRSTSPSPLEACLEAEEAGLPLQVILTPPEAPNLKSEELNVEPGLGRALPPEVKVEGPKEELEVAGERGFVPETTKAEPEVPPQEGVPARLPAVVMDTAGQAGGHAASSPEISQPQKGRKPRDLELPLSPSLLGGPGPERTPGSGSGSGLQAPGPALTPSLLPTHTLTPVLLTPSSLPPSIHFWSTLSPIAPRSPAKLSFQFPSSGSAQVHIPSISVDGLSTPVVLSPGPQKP
# Method in brief: as §1
# [3] = target: T3, GABPA (Homo sapiens, UniProt Q06546 1-454); conditions: protein: recombinant; tags: N-terminal GST; dsDNA, one strand shown
# T3 sequence: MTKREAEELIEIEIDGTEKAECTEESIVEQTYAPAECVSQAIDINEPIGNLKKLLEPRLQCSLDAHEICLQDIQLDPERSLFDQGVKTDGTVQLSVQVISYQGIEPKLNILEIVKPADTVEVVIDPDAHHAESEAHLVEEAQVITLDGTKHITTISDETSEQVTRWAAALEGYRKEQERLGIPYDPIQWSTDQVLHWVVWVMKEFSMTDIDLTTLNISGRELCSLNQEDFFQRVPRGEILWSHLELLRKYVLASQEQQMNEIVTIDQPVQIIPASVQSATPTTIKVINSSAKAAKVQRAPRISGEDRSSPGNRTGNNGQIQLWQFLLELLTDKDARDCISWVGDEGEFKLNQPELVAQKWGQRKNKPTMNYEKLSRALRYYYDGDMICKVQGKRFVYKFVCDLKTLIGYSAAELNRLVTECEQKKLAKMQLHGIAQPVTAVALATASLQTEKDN
# Method in brief: as §1
# [4] = target: T4, ERG (Homo sapiens, UniProt P11308 1-479); conditions: protein: recombinant; tags: N-terminal GST; dsDNA, one strand shown
# T4 sequence: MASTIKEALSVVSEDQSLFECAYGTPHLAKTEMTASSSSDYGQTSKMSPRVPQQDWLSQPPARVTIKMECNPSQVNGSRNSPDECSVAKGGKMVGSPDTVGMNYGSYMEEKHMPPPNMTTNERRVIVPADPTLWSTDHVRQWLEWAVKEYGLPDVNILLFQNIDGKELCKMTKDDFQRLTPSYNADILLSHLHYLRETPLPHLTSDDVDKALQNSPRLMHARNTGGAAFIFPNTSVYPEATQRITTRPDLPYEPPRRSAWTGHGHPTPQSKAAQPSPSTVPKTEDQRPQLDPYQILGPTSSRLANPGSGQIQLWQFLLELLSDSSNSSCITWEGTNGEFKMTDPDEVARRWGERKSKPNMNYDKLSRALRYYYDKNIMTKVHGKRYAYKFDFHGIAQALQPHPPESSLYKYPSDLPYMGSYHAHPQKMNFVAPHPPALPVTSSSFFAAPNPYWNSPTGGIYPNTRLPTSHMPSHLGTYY
# Method in brief: as §1
# [5] = target: ELF1 (Homo sapiens, UniProt P32519 1-619); conditions: protein: recombinant; tags: N-terminal GST; dsDNA, one strand shown
# Method in brief: as §1
# [6] = target: T5, EHF (Homo sapiens, UniProt Q9NZC4 1-300); conditions: protein: recombinant; tags: N-terminal GST; dsDNA, one strand shown
# T5 sequence: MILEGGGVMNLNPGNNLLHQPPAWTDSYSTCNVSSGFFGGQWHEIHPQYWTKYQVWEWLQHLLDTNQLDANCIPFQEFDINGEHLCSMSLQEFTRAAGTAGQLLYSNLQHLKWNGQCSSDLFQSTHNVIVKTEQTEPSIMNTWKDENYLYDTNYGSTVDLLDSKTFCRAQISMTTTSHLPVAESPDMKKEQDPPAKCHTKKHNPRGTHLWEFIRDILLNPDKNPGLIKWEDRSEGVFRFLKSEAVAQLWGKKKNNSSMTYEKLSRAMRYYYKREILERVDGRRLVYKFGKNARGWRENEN
# Method in brief: as §1
# [7] = target: SPI1 (Homo sapiens, UniProt P17947 1-270); conditions: protein: recombinant; tags: N-terminal GST; dsDNA, one strand shown
# Method in brief: as §1
# [8] = target: SPIB (Homo sapiens, UniProt Q01892 1-262); conditions: protein: recombinant; tags: N-terminal GST; dsDNA, one strand shown
# Method in brief: as §1
# [9] = target: T6, ELK3 (Homo sapiens, UniProt P41970 1-407); conditions: protein: recombinant; tags: N-terminal GST; dsDNA, one strand shown
# T6 sequence: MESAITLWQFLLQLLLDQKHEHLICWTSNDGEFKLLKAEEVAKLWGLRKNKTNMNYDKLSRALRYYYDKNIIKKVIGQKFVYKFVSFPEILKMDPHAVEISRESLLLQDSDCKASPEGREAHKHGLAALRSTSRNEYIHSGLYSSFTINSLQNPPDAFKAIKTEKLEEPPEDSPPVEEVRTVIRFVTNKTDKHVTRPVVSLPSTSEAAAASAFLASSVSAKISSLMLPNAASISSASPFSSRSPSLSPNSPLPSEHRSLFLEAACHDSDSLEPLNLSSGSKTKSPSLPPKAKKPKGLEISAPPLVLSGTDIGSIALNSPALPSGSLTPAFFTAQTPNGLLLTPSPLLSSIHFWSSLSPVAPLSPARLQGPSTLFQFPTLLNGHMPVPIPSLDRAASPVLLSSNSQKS
# Method in brief: as §1
# [10] = target: T7, FEV (Homo sapiens, UniProt Q99581 1-238); conditions: protein: recombinant; tags: N-terminal GST; dsDNA, one strand shown
# T7 sequence: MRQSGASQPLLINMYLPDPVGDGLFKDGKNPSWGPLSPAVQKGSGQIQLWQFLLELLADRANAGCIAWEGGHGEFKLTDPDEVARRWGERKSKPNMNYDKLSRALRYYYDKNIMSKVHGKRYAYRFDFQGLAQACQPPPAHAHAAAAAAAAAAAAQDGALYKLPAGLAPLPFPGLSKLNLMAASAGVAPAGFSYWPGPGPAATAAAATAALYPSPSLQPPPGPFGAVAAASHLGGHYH
# Method in brief: as §1
# [11] = target: ETV5 (Homo sapiens, UniProt P41161 1-510); conditions: protein: recombinant; tags: N-terminal GST; dsDNA, one strand shown
# Method in brief: as §1
# [12] = target: HSF1 (Homo sapiens, UniProt Q00613 1-529); conditions: protein: recombinant; tags: N-terminal GST; chain copies: 3; dsDNA, one strand shown
# Method in brief: as §1
# [13] = target: T8, SPIC (Homo sapiens, UniProt Q8N5J4 1-248); conditions: protein: recombinant; tags: N-terminal GST; dsDNA, one strand shown
# T8 sequence: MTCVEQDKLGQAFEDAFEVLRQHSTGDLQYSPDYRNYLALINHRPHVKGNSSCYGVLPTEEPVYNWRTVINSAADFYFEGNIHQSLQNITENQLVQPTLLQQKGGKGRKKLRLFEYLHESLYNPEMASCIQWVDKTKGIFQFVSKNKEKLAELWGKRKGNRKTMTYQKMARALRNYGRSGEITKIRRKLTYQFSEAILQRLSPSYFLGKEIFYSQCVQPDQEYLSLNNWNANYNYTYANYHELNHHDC
# Method in brief: as §1
# [14] = target: ELF4 (Homo sapiens, UniProt Q99607 1-663); conditions: protein: recombinant; tags: N-terminal GST; dsDNA, one strand shown
# Method in brief: as §1
# [15] = target: T9, ELK4 (Homo sapiens, UniProt P28324-2 1-405); conditions: protein: recombinant; tags: N-terminal GST; dsDNA, one strand shown
# T9 sequence: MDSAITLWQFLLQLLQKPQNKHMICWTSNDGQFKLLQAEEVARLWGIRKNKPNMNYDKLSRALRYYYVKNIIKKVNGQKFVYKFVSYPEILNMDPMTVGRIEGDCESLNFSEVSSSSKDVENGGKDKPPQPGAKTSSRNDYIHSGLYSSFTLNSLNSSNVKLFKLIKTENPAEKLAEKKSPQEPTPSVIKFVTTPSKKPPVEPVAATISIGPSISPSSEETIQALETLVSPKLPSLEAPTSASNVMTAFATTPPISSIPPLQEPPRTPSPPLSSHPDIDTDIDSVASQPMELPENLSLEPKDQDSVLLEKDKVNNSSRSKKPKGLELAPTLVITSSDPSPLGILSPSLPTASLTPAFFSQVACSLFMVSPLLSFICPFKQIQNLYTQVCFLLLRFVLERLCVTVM
# Method in brief: as §1
# [16] = target: T10, ETV2 (Homo sapiens, UniProt O00321 1-342); conditions: protein: recombinant; tags: N-terminal GST; dsDNA, one strand shown
# T10 sequence: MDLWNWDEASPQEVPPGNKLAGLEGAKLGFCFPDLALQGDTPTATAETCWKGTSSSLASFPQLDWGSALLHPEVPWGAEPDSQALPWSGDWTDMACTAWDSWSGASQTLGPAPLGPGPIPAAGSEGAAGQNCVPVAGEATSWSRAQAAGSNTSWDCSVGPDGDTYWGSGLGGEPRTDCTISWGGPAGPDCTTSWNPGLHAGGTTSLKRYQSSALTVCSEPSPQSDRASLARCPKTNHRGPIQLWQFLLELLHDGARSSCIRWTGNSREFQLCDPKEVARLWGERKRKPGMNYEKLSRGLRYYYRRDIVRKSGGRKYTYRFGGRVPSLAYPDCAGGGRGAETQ
# Method in brief: as §1
# [17] = target: T11, ELF3 (Homo sapiens, UniProt P78545 1-371); conditions: protein: recombinant; tags: N-terminal GST; dsDNA, one strand shown
# T11 sequence: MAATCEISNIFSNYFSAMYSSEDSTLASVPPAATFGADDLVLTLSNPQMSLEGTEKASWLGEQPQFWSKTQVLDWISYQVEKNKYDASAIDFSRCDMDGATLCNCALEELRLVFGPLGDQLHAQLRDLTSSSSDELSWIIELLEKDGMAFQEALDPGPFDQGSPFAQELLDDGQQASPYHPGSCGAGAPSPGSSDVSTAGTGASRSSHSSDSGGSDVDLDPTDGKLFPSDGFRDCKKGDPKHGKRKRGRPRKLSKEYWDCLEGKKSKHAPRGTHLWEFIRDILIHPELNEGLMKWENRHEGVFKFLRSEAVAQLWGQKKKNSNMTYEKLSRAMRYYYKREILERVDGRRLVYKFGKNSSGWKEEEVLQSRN
# Method in brief: as §1
# [18] = target: CRX (Homo sapiens, UniProt O43186 1-299); conditions: protein: recombinant; tags: N-terminal GST; dsDNA, one strand shown
# Method in brief: as §1
# [19] = target: ETV1 (Homo sapiens, UniProt P50549 1-477); conditions: protein: recombinant; tags: N-terminal GST; dsDNA, one strand shown
# Method in brief: as §1
# ETV1, sequence (P50549 whole entry): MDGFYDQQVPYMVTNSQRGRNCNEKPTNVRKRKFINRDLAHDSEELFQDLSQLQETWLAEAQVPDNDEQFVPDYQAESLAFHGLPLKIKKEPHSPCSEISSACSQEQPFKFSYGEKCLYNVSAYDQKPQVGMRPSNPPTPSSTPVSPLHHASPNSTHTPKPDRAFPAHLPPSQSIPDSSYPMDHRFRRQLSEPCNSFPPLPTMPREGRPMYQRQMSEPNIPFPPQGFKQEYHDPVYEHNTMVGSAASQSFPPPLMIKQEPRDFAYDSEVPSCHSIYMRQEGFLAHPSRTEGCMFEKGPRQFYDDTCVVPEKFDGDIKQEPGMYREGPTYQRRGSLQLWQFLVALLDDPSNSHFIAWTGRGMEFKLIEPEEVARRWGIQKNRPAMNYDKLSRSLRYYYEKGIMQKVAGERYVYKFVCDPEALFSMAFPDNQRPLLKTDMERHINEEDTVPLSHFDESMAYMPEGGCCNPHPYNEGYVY
# SPIB, sequence (Q01892 whole entry): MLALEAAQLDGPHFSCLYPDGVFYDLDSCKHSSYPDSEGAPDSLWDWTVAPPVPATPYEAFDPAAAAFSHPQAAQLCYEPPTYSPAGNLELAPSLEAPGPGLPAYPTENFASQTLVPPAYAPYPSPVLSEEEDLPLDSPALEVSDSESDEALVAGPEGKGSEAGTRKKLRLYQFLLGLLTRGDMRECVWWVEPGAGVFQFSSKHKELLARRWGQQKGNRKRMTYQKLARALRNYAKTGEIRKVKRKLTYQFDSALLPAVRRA
# ETV5, sequence (P41161 whole entry): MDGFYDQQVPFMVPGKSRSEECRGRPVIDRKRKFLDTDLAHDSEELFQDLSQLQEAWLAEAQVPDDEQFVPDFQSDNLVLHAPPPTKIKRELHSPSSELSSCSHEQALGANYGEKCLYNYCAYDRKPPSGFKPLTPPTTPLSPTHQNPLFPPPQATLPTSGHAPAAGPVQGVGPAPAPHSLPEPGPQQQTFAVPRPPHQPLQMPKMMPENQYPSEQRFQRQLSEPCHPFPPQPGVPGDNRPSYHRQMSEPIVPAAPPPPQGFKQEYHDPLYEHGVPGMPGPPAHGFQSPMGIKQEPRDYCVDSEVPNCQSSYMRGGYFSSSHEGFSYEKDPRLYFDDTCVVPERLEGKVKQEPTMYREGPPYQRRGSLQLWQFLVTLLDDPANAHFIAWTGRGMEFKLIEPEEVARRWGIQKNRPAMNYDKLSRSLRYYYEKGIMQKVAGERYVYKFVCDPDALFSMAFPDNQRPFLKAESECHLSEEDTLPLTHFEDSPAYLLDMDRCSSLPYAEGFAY
# ELF1, sequence (P32519 whole entry): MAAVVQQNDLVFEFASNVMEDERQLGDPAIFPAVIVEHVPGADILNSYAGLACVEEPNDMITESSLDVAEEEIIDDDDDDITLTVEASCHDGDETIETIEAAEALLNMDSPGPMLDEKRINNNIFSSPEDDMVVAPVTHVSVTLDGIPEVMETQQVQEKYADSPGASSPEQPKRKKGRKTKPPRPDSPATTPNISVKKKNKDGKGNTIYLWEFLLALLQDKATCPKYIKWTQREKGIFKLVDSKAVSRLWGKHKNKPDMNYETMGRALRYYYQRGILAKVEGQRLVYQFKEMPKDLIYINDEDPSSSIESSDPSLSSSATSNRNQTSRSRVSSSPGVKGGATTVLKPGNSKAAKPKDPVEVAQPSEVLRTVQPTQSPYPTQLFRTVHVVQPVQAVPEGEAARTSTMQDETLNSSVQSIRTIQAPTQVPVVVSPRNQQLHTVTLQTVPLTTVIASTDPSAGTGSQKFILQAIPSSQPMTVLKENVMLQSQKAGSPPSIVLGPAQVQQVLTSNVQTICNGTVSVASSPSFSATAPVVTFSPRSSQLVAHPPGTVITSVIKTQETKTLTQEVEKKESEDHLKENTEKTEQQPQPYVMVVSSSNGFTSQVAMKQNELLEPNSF
# CRX, sequence (O43186 whole entry): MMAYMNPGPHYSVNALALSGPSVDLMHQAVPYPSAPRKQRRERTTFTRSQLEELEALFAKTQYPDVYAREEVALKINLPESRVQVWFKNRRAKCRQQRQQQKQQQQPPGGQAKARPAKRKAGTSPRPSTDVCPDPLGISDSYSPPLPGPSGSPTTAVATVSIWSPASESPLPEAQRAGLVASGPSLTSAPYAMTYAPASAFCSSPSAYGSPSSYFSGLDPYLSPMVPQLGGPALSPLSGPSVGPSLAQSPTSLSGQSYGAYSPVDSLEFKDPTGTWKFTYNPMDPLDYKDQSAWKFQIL
# HSF1, sequence (Q00613 whole entry): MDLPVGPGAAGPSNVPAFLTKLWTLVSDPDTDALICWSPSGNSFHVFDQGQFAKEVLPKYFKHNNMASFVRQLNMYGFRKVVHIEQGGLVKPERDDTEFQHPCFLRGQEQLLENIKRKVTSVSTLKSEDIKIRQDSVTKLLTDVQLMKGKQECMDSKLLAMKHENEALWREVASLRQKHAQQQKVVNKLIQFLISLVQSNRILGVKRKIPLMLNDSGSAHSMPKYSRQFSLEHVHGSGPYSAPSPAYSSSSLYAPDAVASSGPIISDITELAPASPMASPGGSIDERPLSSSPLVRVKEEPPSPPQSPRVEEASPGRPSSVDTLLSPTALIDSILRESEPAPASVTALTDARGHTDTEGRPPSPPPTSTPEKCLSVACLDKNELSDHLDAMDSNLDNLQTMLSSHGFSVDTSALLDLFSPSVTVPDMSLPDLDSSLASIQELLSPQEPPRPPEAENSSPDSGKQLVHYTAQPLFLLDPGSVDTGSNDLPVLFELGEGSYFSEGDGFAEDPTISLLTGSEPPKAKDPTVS
# ELF4, sequence (Q99607 whole entry): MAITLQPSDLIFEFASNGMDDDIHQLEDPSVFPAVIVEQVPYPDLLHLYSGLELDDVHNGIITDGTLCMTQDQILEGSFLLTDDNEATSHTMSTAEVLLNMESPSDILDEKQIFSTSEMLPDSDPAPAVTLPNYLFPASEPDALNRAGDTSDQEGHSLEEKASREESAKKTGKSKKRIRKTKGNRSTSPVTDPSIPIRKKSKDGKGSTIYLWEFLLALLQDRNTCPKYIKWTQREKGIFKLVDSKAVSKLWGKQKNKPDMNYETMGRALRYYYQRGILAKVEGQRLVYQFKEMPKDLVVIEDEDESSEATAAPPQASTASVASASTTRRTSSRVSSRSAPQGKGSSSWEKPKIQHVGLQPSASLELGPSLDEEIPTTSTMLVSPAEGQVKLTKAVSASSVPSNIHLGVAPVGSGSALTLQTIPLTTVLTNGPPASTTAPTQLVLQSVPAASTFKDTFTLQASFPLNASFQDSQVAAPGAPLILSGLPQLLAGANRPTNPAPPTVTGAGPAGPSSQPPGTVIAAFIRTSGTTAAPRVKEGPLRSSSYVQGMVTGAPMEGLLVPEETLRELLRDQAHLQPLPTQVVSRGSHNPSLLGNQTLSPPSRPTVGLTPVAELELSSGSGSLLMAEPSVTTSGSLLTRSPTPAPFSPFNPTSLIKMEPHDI
sequence,measurement,setting,value
TGACTT,binding signal,[1],"1.38 fold enrichment (6-mer frequency, TF over GST control)"
same,binding signal,[2],"1.5 fold enrichment (6-mer frequency, TF over GST control)"
same,binding signal,[3],"1.38 fold enrichment (6-mer frequency, TF over GST control)"
same,binding signal,[4],"1.53 fold enrichment (6-mer frequency, TF over GST control)"
same,binding signal,[5],"1.44 fold enrichment (6-mer frequency, TF over GST control)"
same,binding signal,[6],"1.43 fold enrichment (6-mer frequency, TF over GST control)"
same,binding signal,[7],"1.68 fold enrichment (6-mer frequency, TF over GST control)"
same,binding signal,[8],"1.52 fold enrichment (6-mer frequency, TF over GST control)"
same,binding signal,[9],"1.27 fold enrichment (6-mer frequency, TF over GST control)"
same,binding signal,[10],"1.59 fold enrichment (6-mer frequency, TF over GST control)"
same,binding signal,[11],"1.52 fold enrichment (6-mer frequency, TF over GST control)"
same,binding signal,[12],"1.15 fold enrichment (6-mer frequency, TF over GST control)"
same,binding signal,[13],"1.37 fold enrichment (6-mer frequency, TF over GST control)"
same,binding signal,[14],"1.45 fold enrichment (6-mer frequency, TF over GST control)"
same,binding signal,[15],"1.4 fold enrichment (6-mer frequency, TF over GST control)"
same,binding signal,[16],"1.44 fold enrichment (6-mer frequency, TF over GST control)"
same,binding signal,[17],"1.55 fold enrichment (6-mer frequency, TF over GST control)"
same,binding signal,[18],"1.29 fold enrichment (6-mer frequency, TF over GST control)"
same,binding signal,[19],"1.47 fold enrichment (6-mer frequency, TF over GST control)"
